Source: PubChem BioAssay
C diff HTS: C. difficile growth inhibitors, primary screen, HTS; 86,000 tested, 0.25% active; AID 1259249, 2017; growth activity, negative = inhibition, % at 16 µg/mL (by protocol); Clostridium difficile clinical isolate growth, OD600, 24 h; hits give low values;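 active = mean growth activity at or below -80% and every replicate also at or below -80%; inconclusive = mean at or below -80% but some replicate above -80%; inactive = mean growth activity above -80%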
T cruzi growth-1: T. cruzi intracellular proliferation inhibitors, primary screen, cell-based, beta-gal Tulahuen parasites, NIH3T3 host, luminescence. inhibition, % at 8.34 µM. T. cruzi beta-gal in NIH3T3, GalScreen luminescence, 90 h. 77,000 tested, 5.9% active;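 active = mean inhibition above about 93%, with at least 55% of replicates each passing it, limit read from the data, passing the limit was not always enough; inconclusive = only one of those two conditions holds; inactive = neither condition holds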
Pf Dd2 growth: P. falciparum Dd2 growth inhibitors, primary screen, SYBR Green fluorescence, single dose replicates; 72 h; hits give low values; activity change, % at 10 µM; 94,000 tested, 2.3% active; in the data active = activity change below about -80%; inconclusive = no clear call, values can overlap the other calls
T cruzi growth-2: T. cruzi intracellular proliferation inhibitors, confirmation, cell-based, NIH3T3 host, beta-gal parasite, luminescence, cherry-pick; shares compounds with T cruzi growth-1; T. cruzi beta-gal in NIH3T3, GalScreen luminescence, 90 h; inhibition, % at 8.35 µM; 5,600 tested, 72% active;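 active = mean replicate inhibition above about 95% and at least 55% of replicates individually reaching it, limit read from the data; inconclusive = only one of the two criteria is met; inactive = neither criterion is met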
T cruzi growth-3: inhibitors of intracellular T. cruzi replication, confirmation, NIH3T3 host cells, beta-gal parasites, cherry-pick, set 2. AID 651740, 2012. inhibition, % at 2.09 µM. T. cruzi beta-gal in NIH3T3, GalScreen luminescence, 90 h. 5,600 tested, 21% active. shares compounds with T cruzi growth-1;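 active = mean inhibition above about 95%, with at least 55% of replicates also reaching it, limit read from the data; inconclusive = meets just one of the two conditions; inactive = meets neither condition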
NIH3T3 tox: cytotoxicity in mouse NIH/3T3 fibroblasts, confirmation, cytotoxicity control for T. cruzi proliferation inhibitor project, cell-based, cherry-pick, single point | shares compounds with T cruzi growth-1 | NIH/3T3 viability, CellTiter-Glo ATP luminescence, 90 h | cytotoxicity (signal decrease), % at 8.35 µM | 5,600 tested, 14% active | AID 651742, 2012;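 active = mean signal decrease across replicates above about 35% based on untreated-well scatter, with enough replicates individually passing, limit read from the data; inconclusive = no rule stated though some were filed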
NIH3T3 tox 2: NIH/3T3 fibroblast cytotoxicity, confirmation, cytotoxicity control, cell-based, cherry-pick, single point, set 2 | NIH/3T3 viability, CellTiter-Glo ATP luminescence, 90 h | 5,600 tested, 56% active | shares compounds with T cruzi growth-1 | inhibition, % at 24.9 µM;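 active = mean loss of cell viability signal at or above a set limit, and enough replicates individually reaching it; inconclusive = meets only the mean limit or only the replicate share; inactive = meets neither condition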
Large screens that a line does not name were inactive (follow-up assays come after a bar, where shown); ! = not confirmed by another sample. In the library only some 6.7% were active in any assay of this set; here they are far more common.

C[C@@H]1CN([C@H](C)CO)C(=O)c2cccc(NC(=O)Nc3ccc4c(c3)OCO4)c2O[C@H]1CN(C)Cc1ccc(Cl)c(Cl)c1	T cruzi growth-1 inconclusive (no result: C diff HTS) | T cruzi growth-2 100.5 | T cruzi growth-3 inactive | NIH3T3 tox inactive | NIH3T3 tox 2 24.7
C[C@H](CO)N1C[C@H](C)[C@H](CN(C)Cc2ccccn2)Oc2ncc(C#CCC3CCCC3)cc2C1=O	none
Cc1cccc(S(=O)(=O)N2C[C@@H]3[C@H](c4ccccc42)[C@H](CO)N3CC2CCCC2)c1	T cruzi growth-1 98.4 | T cruzi growth-2 104.4 | T cruzi growth-3 inactive | NIH3T3 tox inactive | NIH3T3 tox 2 98.6
COc1ccccc1NC(=O)N1[C@@H]2CNC[C@H]1[C@@H]2c1ccc(-c2ccc(C#N)cc2)cc1	none (no result: T cruzi growth-1)
COCC(=O)N1CC[C@H]2[C@H](CO)Nc3ccc(-c4cccc(C(=O)N(C)C)c4)cc3[C@H]21	none
CC(C)CC#Cc1ccc2c(c1)O[C@@H](CN(C)C(=O)C1CC1)[C@H](C)CN([C@@H](C)CO)S2(=O)=O	T cruzi growth-1 104 (no result: C diff HTS) | T cruzi growth-2 104 | T cruzi growth-3 inactive | NIH3T3 tox inactive | NIH3T3 tox 2 55
CO[C@H]1CN(C)C(=O)c2ccc(NC(C)=O)cc2OC[C@H](C)N(C(=O)CN2CCOCC2)C[C@H]1C	none
CN1c2ccc(-c3ccccc3)cc2[C@H]2[C@H](CCN2C(=O)c2ccccc2)[C@H]1CO	none
COc1ccc(S(=O)(=O)N(C)C[C@@H]2Oc3cc(-c4ccccc4OC)ccc3S(=O)(=O)N([C@H](C)CO)C[C@@H]2C)cc1	T cruzi growth-1 127 | T cruzi growth-2 110 | T cruzi growth-3 inactive | NIH3T3 tox inactive | NIH3T3 tox 2 63
COCC#Cc1ccc2c(c1)O[C@H](CN(C)CC1CC1)[C@H](C)CN([C@@H](C)CO)S2(=O)=O	none (no result: T cruzi growth-1)
CC(C)COC(=O)N(C)C[C@H]1OCc2cnnn2CCCC(=O)N([C@@H](C)CO)C[C@H]1C	none
C[C@@H]1CN([C@H](C)CO)S(=O)(=O)c2ccc(Br)cc2O[C@H]1CN(C)C(=O)C1CCCCC1	T cruzi growth-1 100.3! | T cruzi growth-2 inactive | T cruzi growth-3 inactive | NIH3T3 tox inactive | NIH3T3 tox 2 48.1
CCCC#Cc1cnc2c(c1)C(=O)N([C@@H](C)CO)C[C@@H](C)[C@@H](CN(C)C(=O)c1ccc3c(c1)OCO3)O2	none (no result: C diff HTS)
C[C@H]1CCCCO[C@@H](CN(C)C)[C@@H](C)CN([C@@H](C)CO)C(=O)c2cc(NC(=O)Cc3ccccc3)ccc2O1	none
Cc1noc(C)c1S(=O)(=O)Nc1cccc2c1O[C@H](CN(C)Cc1ccc(C(=O)Nc3ccccc3N)cc1)[C@H](C)CN([C@@H](C)CO)C2=O	T cruzi growth-1 inconclusive (no result: C diff HTS) | T cruzi growth-2 101 | T cruzi growth-3 inactive | NIH3T3 tox inactive | NIH3T3 tox 2 36
O=C(C1CCC1)N1CCCCN2[C@H](CO)[C@@H](c3ccc(-c4cccc(F)c4)cc3)[C@H]2C1	none
C[C@@H]1CCCCO[C@@H](CN(C)C(=O)Nc2ccc(F)cc2)[C@@H](C)CN([C@@H](C)CO)C(=O)c2cc(NC(=O)Nc3ccccc3)ccc2O1	none
CN(C)C(=O)c1ccc(-c2ccc3c(c2)[C@H]2[C@H](CCN2C(=O)c2ccc4c(c2)OCO4)[C@@H](CO)N3)cc1	T cruzi growth-1 100.8 | T cruzi growth-2 105.5 | T cruzi growth-3 inactive | NIH3T3 tox inactive | NIH3T3 tox 2 inactive
C[C@@H]1CN([C@H](C)CO)S(=O)(=O)c2ccc(C#CC3CCCC3)cc2O[C@@H]1CN(C)S(C)(=O)=O	none (no result: C diff HTS)
C[C@@H]1CN([C@H](C)CO)C(=O)c2cc(NC(=O)Nc3ccccc3)ccc2O[C@H]1CN(C)C(=O)NC1CCCCC1	none (no result: T cruzi growth-1)
C[C@@H]1CN([C@H](C)CO)C(=O)c2cccc(NC(=O)Nc3ccc(C(F)(F)F)cc3)c2O[C@@H]1CN(C)C(=O)Nc1ccc(F)cc1	none (no result: T cruzi growth-1)
Cc1ccc(-c2ccc3c(c2)O[C@H](CN(C)Cc2cncnc2)[C@@H](C)CN([C@H](C)CO)S3(=O)=O)cc1	T cruzi growth-1 102 | T cruzi growth-2 102 | T cruzi growth-3 inactive | NIH3T3 tox 42 | NIH3T3 tox 2 65
COc1ccc(-c2ccc3c(c2)[C@H]2[C@H](CCN2C(=O)Cc2cccnc2)[C@@H](CO)N3C)cc1	none
COc1ccc(S(=O)(=O)Nc2ccc3c(c2)CC(=O)N([C@H](C)CO)C[C@@H](C)[C@@H](CN(C)Cc2ccc(C(=O)O)cc2)O3)cc1	none
CO[C@H]1CN(C)C(=O)c2cc(NC(=O)Nc3cccc(Cl)c3)ccc2OC[C@@H](C)NC[C@H]1C	none (no result: C diff HTS)
Cc1ccc(S(=O)(=O)N(C)C[C@H]2OCCCC[C@@H](C)Oc3ccc(NC(=O)Nc4cccc5ccccc45)cc3C(=O)N([C@@H](C)CO)C[C@@H]2C)cc1	none (no result: T cruzi growth-1)
CCCNC(=O)N1C[C@H](O)COC[C@@H]2O[C@H](CC(=O)NCc3ccc(Cl)c(Cl)c3)CC[C@H]21	none
CC(=O)N(C)C[C@H]1Oc2cc(C#CC3CCCC3)ccc2S(=O)(=O)N([C@H](C)CO)C[C@H]1C	T cruzi growth-1 102 | T cruzi growth-2 96 | T cruzi growth-3 inactive | NIH3T3 tox inactive | NIH3T3 tox 2 62
COc1ccccc1CNC(=O)C[C@@H]1C[C@@H]2c3cc(N(C)C)ccc3O[C@@H]2[C@H](CO)O1	none
C[C@H](CO)N1C[C@H](C)[C@H](CN(C)Cc2ccc(C(=O)O)cc2)Oc2c(NS(=O)(=O)c3cn(C)cn3)cccc2C1=O	T cruzi growth-1 inconclusive | T cruzi growth-2 inactive | T cruzi growth-3 inactive | NIH3T3 tox inactive | NIH3T3 tox 2 inactive
C[C@@H]1CCCCO[C@@H](CN(C)S(=O)(=O)c2ccc(Cl)cc2)[C@@H](C)CN([C@@H](C)CO)C(=O)c2cc(NS(=O)(=O)c3ccc(Cl)cc3)ccc2O1	none
COc1ccc(S(=O)(=O)Nc2cccc3c2O[C@@H](CN(C)Cc2ccc(C(=O)O)cc2)[C@H](C)CN([C@@H](C)CO)C3=O)cc1	T cruzi growth-1 105 | T cruzi growth-2 inactive | T cruzi growth-3 inactive | NIH3T3 tox inactive | NIH3T3 tox 2 inactive
COc1cccc(S(=O)(=O)Nc2ccc3c(c2)OC[C@@H](C)N(Cc2cc(F)ccc2F)C[C@@H](C)[C@H](OC)CN(C)C3=O)c1	T cruzi growth-1 102.5 (no result: C diff HTS) | T cruzi growth-2 106.9 | T cruzi growth-3 inactive | NIH3T3 tox inactive | NIH3T3 tox 2 inactive
O=C(O)C[C@H]1C=C[C@H](NC(=O)CCN2CCCCC2)[C@@H](CO)O1	none (no result: T cruzi growth-1)
C[C@H]1CN([C@@H](C)CO)C(=O)CCCn2cc(nn2)CO[C@@H]1CN(C)C(=O)Nc1cccc(C(F)(F)F)c1	none
